Among all 38,000 compounds or so, about 1,200 (3.2%) showed an effect of 50% or more. The median lay at about -58%. The entries come from a sample that favours strong results as a whole.
These molecules were tested on Plasmodium falciparum (assay: Calibr Malaria Delayed Death Assay SOP). Settings: concentration 4.99e-06 (unit not given; other assays of the set use mol/L).
Type: functional, organism-based
Parameters: scale not given: in the data most compounds retested in dose-response had high values
In the case of CCCC(NC(=O)c1ccc(C)cc1C)c1nnn[nH]1 (stereo not drawn), the “Percent Effect” value is reported as -70.8%.
For CN1CCCN(c2nccc(-c3c[nH]c4ccc(Br)cc34)n2)CC1, the “Percent Effect” value was 40.41%.
With OC[C@@H]1CCCN1c1nccc(-c2c[nH]nc2-c2ccncc2)n1 the “Percent Effect” value was 66.81%.
CN1CCCN(c2nccc(-c3cc(C(=O)O)ccn3)n2)CC1 was tested, and the “Percent Effect” value was -114.4%.
For CC(C)[C@H](CO)Nc1nccc(-c2c[nH]nc2-c2ccncc2)n1, the “Percent Effect” value was 83.09%.
In the case of c1cncc(-c2nc(C3CC3)ncc2-c2ccnc(N3CCCC3)n2)c1, the “Percent Effect” value is reported as -168.7%.
With Cc1[nH]c2ccccc2c1-c1ccnc(N[C@@H](CO)C(C)C)n1 the “Percent Effect” value was -14.55%.
Cc1ncc(-c2ccnc(N3CCC[C@@H]3CO)n2)c(-c2cccnc2)n1 was tested, and the “Percent Effect” value was -29.65%.
c1cc(-c2n[nH]cc2-c2ccnc(N3CCCC3)n2)ccn1 was tested, and the “Percent Effect” value was 80.23%.
In the case of Cc1csc2ncc(-c3ccnc(N4CCC[C@@H]4CO)n3)c(=O)n12, the “Percent Effect” value is reported as -191.9%.
In the case of NC(=O)[C@H]1CCCN(c2nccc(-c3c[nH]nc3-c3cccnc3)n2)C1, the “Percent Effect” value is reported as -58.34%.
CN1CCCN(c2nccc(-c3c[nH]nc3-c3ccncc3)n2)CC1 was tested, and the “Percent Effect” value was 65.32%.
In the case of Cc1ccccc1-n1cc(-c2ccnc(NC(CO)C(C)C)n2)cn1 (stereo not drawn), the “Percent Effect” value is reported as 25.15%.
With Cc1cnc(C(NC(=O)NCc2nc(C3CC3)no2)C2CC2)s1 (stereo not drawn) the “Percent Effect” value was -34.97%.
In the case of Cc1ccc(N2CCO[C@H]3CN(Cc4cccs4)C[C@H]32)nn1.O=C(O)C(F)(F)F.O=C(O)C(F)(F)F, the “Percent Effect” value is reported as -16.91%.
With CCN(CC)Cc1cc(=O)n2c(n1)CN(C(=O)c1ccnnc1)CCC2.O=C(O)C(F)(F)F the “Percent Effect” value was -110.9%.
Cc1ccc(CN2CC[C@H]3OCC[C@@]3(C(=O)N3CCCO3)C2)o1.O=C(O)C(F)(F)F was tested, and the “Percent Effect” value was -80.01%.
CC(C)c1nnc2sc(CC3CN(C(C)C)CCO3)nn12 (stereo not drawn) was tested, and the “Percent Effect” value was -105.6%.
In the case of CCCS(=O)(=O)N1Cc2nccn2CC(Cn2cncn2)C1 (stereo not drawn), the “Percent Effect” value is reported as -125.8%.
With c1cc(-c2c[nH]nc2C2CCCCC2)nc(N2CCCCCC2)n1 the “Percent Effect” value was -3.373%.
For c1cc(-c2n[nH]cc2-c2ccnc(N3CCCCCC3)n2)ccn1, the “Percent Effect” value was 76.99%.
For NC(=O)C1CCN(c2nccc(-c3c[nH]nc3C3CCCCC3)n2)CC1, the “Percent Effect” value was 12.3%.
With CC(NC(=O)N1CCNC(=O)CC1)c1c(F)cccc1Cl (stereo not drawn) the “Percent Effect” value was -91.59%.
In the case of COCCC(=O)N1CCC2(COCc3cnc(-c4cccnc4)nc32)C1 (stereo not drawn), the “Percent Effect” value is reported as -64.26%.
Cc1cncc(C(=O)N[C@@H]2CC[C@@H](N3CCOCC3)[C@@H]2O)c1 was tested, and the “Percent Effect” value was -132.2%.
With CNC(=O)c1ccc(C(=O)N2CCCC(n3ccnc3C)C2)cn1 (stereo not drawn) the “Percent Effect” value was -171.6%.
For CN1CC2(CCN(Cc3cccc(C#N)c3)CC2)CC1=O, the “Percent Effect” value was -15.68%.
For Cl.O=C1CC2(CCNCC2)C(=O)N1Cc1ccc(F)cc1, the “Percent Effect” value was -53.59%.
Cl.O=C1CC2(CCCNC2)C(=O)N1Cc1ccccc1 (stereo not drawn) was tested, and the “Percent Effect” value was -18.54%.
For CCN1CC2(CCC1=O)CCN(Cc1cccc(C#N)c1)CC2, the “Percent Effect” value was -206%.
In the case of N#Cc1cccc(CN2C(=O)C3(CCNCC3)Nc3ccccc32)c1, the “Percent Effect” value is reported as 66.93%.
CC(C)c1ccc(CN2C(=O)C3(CCNCC3)Nc3ccccc32)cc1 was tested, and the “Percent Effect” value was 81.43%.
In the case of NC(=O)c1ccc(CN2C(=O)C3(CCNCC3)Nc3ccccc32)cc1, the “Percent Effect” value is reported as -6.416%.
With C=Cc1ccc(CN2C(=O)C3(CCNCC3)Nc3ccccc32)cc1 the “Percent Effect” value was 87.33%.
Cl.O=C1CC2(CCCNC2)C(=O)N1Cc1ccc(F)cc1 (stereo not drawn) was tested, and the “Percent Effect” value was -29.07%.
In the case of CCOCCCn1c(NC(=O)c2cc(C)no2)nc2ccccc21, the “Percent Effect” value is reported as -48.09%.
In the case of CC(C)n1cc(N2CC(C(=O)N3CCc4ccccc4C3)CC2=O)cn1 (stereo not drawn), the “Percent Effect” value is reported as -62.91%.
CC1CCCCN1C(=O)COCc1nc(-c2ccncc2)no1 (stereo not drawn) was tested, and the “Percent Effect” value was -64.65%.
In the case of Cn1c(CC(=O)O)c(Sc2ccccc2)c2ccccc21, the “Percent Effect” value is reported as -130%.
For COc1cccc(OC)c1-c1ccnc2cc(CC(=O)N(C)C)nn12, the “Percent Effect” value was -114.9%.
In the case of COc1cc(C)sc1C(=O)NCCNc1ccccc1, the “Percent Effect” value is reported as 14.03%.
CC(C)c1nn(C)c(N(C)C)c1CNCC(O)c1ccccc1F (stereo not drawn) was tested, and the “Percent Effect” value was -90.64%.
For COc1ccc(-n2ccc(C(=O)NCCN3CCCC(C)C3)n2)cc1 (stereo not drawn), the “Percent Effect” value was 4.937%.
CCCN(CCc1ccccc1)C(=O)c1ccccc1NCC(=O)O was tested, and the “Percent Effect” value was -32.98%.
CCC(CNC(=O)c1ccccc1Br)N1CCc2ccccc2C1 (stereo not drawn) was tested, and the “Percent Effect” value was 39.24%.
For CN(C)CCn1ccnc1C1CCCN(c2cc(N)ncn2)C1 (stereo not drawn), the “Percent Effect” value was -56.5%.
With c1ccc(CN(Cc2ncc[nH]2)Cc2nccs2)cc1 the “Percent Effect” value was 15.24%.
For Cc1ncc(CNC(=O)Cc2cccs2)c(C2CCCN2C)n1 (stereo not drawn), the “Percent Effect” value was -27.86%.
COc1ccc(CCN)cc1-c1ccc(O)cc1 was tested, and the “Percent Effect” value was 84.96%.
CC(C)c1nc2c(n1C)CCN(CC(=O)Nc1ccc(Cl)cn1)C2 was tested, and the “Percent Effect” value was -37.81%.
CCOCc1nc2c(c(N(C)Cc3nonc3C)n1)CCNCC2 was tested, and the “Percent Effect” value was 45.51%.
For Cc1cc(F)ccc1S(=O)(=O)N1CCN(C)c2ccncc21, the “Percent Effect” value was 20.68%.
For Cc1cc(S(=O)(=O)N2C[C@H](C3CC3)[C@@H](N)C2)c(C)s1, the “Percent Effect” value was 85.63%.
COc1ncccc1CN1C[C@@H]2COC[C@]2(COc2cccnc2)C1.O=C(O)C(F)(F)F.O=C(O)C(F)(F)F.O=C(O)C(F)(F)F was tested, and the “Percent Effect” value was -33.52%.
For COCCCN(CCOC)C(=O)Nc1ccccc1Br, the “Percent Effect” value was -3.396%.
With Cc1cnn(CC2CN(Cc3nc(C4CC4)no3)CCO2)c1 (stereo not drawn) the “Percent Effect” value was -0.1422%.
In the case of CN1CCCCC1CCC(=O)NCCCn1ncc2ccccc21 (stereo not drawn), the “Percent Effect” value is reported as -37.16%.
CCC1CN(CC(=O)NCCN2CCCCCC2)c2ccccc2S1 (stereo not drawn) was tested, and the “Percent Effect” value was 72.72%.
For COc1cccc(CN2CCCCCC2c2cccs2)c1O (stereo not drawn), the “Percent Effect” value was 1.572%.
With Cc1ccc(CN2CCc3c(COC(C)C)nn(C)c3C2)s1.O=C(O)C(F)(F)F the “Percent Effect” value was -19.42%.
Cc1c(C(=O)N(C)C)cccc1N(C)S(C)(=O)=O was tested, and the “Percent Effect” value was -103.2%.
For CC(C)OCc1noc(C2CCOC2)n1 (stereo not drawn), the “Percent Effect” value was -54.08%.
For Cc1nc(CCNC(=O)C2CC(=O)N(C(C)C)C2)cs1 (stereo not drawn), the “Percent Effect” value was -69.29%.
Cc1cc(C(=O)N2CCN(c3nc4c(C)cccc4s3)CC2)no1 was tested, and the “Percent Effect” value was -18.05%.
In the case of Fc1cc(Cl)cnc1N1CCCC(c2nccn2CC2CC2)C1 (stereo not drawn), the “Percent Effect” value is reported as 3.7%.
Cc1cc(NC(=O)Cn2ccc(-c3ccc4c(c3)OCO4)n2)n(C)n1 was tested, and the “Percent Effect” value was -110.5%.
O=S(=O)(c1ccccc1Cl)N1CCC2(CC1)OCCS2 was tested, and the “Percent Effect” value was -115.5%.
In the case of Cc1cc(F)ccc1N1CCCC(NC(=O)CCCn2ccnc2)C1 (stereo not drawn), the “Percent Effect” value is reported as -46.83%.
With COc1ccc(OC)c(-n2cnnc2CCN)c1 the “Percent Effect” value was -39.19%.
With CC(=O)N1CCO[C@@H]2CN(C(=O)NCc3ccccc3)CC[C@@H]2C1 the “Percent Effect” value was -111.3%.
Cc1ccc(-c2cn3c(n2)CO[C@@H](CNCc2cnn(C)c2)C3)cc1 was tested, and the “Percent Effect” value was -51.89%.
COc1ncccc1CNCc1c(C(C)C)nn(C)c1OC was tested, and the “Percent Effect” value was -36.33%.
For O=C(NCCn1cccc1)C(c1ccccc1)N1CCCC1 (stereo not drawn), the “Percent Effect” value was 54.29%.
In the case of Cc1cccc(N2CCOCC3(C2)CN(c2ccccc2)C(=O)CO3)n1.O=C(O)C(F)(F)F (stereo not drawn), the “Percent Effect” value is reported as -64.15%.
Cc1nc2c(c(NCC(O)C(F)(F)F)n1)CCNCC2 (stereo not drawn) was tested, and the “Percent Effect” value was -130.8%.
CC(=O)Nc1nc2c(s1)C1(CCCC1)Nc1ccccc1S2 was tested, and the “Percent Effect” value was -91.88%.
For CCn1ncc2c1C(COC)CN(Cc1nccs1)C2 (stereo not drawn), the “Percent Effect” value was -17.13%.
For CN(CC1COCCO1)c1ncnc2cc(F)ccc12 (stereo not drawn), the “Percent Effect” value was -82.12%.
For CSc1ncn(-c2nc(NC3CC3)nc(N(C)C)n2)n1, the “Percent Effect” value was -74.3%.
With CC1(C)CC(N(Cc2ccncc2)Cc2cccnc2)CC(C)(C)N1.O=C(O)CC(O)(CC(=O)O)C(=O)O the “Percent Effect” value was 22.16%.
With CC(C)C(NC(=O)N1CCS(=O)(=O)CC1)c1ccccc1Cl (stereo not drawn) the “Percent Effect” value was -66.72%.
CC(C)c1nn(C)c(Cl)c1CNCC(O)c1cccc(F)c1.Cl (stereo not drawn) was tested, and the “Percent Effect” value was 81.83%.
With Cc1ccc(C(C(=O)NCCN2CCC(CO)CC2)N(C)C)cc1 (stereo not drawn) the “Percent Effect” value was -10.34%.
For CC1(C(=O)NCCN2CCCCC2)CCCN1C(=O)c1ccccc1 (stereo not drawn), the “Percent Effect” value was -16.7%.
For Cc1ccc(CNC[C@H]2Cn3cc(-c4ccccc4)nc3CO2)cc1, the “Percent Effect” value was -116.4%.
NCC1Cc2cc(-c3nccc(N4CCC(O)CC4)n3)cc(Cl)c2O1 (stereo not drawn) was tested, and the “Percent Effect” value was 79.64%.
COCC(=O)N1CCO[C@]2(CCC[C@H]2COC)C1 was tested, and the “Percent Effect” value was -73.03%.
In the case of Cc1cccc(N2CCOCC3(C2)CN(c2ccoc2)C(=O)CO3)n1.O=C(O)C(F)(F)F (stereo not drawn), the “Percent Effect” value is reported as 65.62%.
For COc1cc(C)sc1C(=O)NCCC(=O)N(C)c1ccccc1, the “Percent Effect” value was 32.05%.
CN(Cc1ccc(-n2cccn2)cc1)c1nc(N)nc2c1CCNCC2 was tested, and the “Percent Effect” value was 57.31%.
For COc1ccccc1CN1C[C@@H]2COC[C@]2(COCc2ccncc2)C1.O=C(O)C(F)(F)F.O=C(O)C(F)(F)F, the “Percent Effect” value was 53.03%.
With Cc1ccc(S(=O)(=O)N2CCN(C)c3ccncc32)cc1F the “Percent Effect” value was 60.6%.
CC(C)NC(=O)CC1CC2(CCN(S(C)(=O)=O)CC2)c2ccccc21 (stereo not drawn) was tested, and the “Percent Effect” value was -30.05%.
With CCN1C(=O)CCCC12CCCN(C(=O)c1conc1C)C2 (stereo not drawn) the “Percent Effect” value was -139.9%.
CCCN1CCN(c2ccc(-c3nc(C)no3)cn2)CC1 was tested, and the “Percent Effect” value was -136.9%.
CN(Cc1ccncc1)C1COC2(CCN(Cc3nccn3C)CC2)C1.O=C(O)C(F)(F)F.O=C(O)C(F)(F)F.O=C(O)C(F)(F)F (stereo not drawn) was tested, and the “Percent Effect” value was -27.83%.
In the case of CN(CCO)c1nc(-c2ccccn2)nc2c1CCNC2, the “Percent Effect” value is reported as -87.29%.
With Cc1ccc(C(C(=O)NCCN2CCCCCC2)N(C)C)cc1 (stereo not drawn) the “Percent Effect” value was 58.29%.

Source: ChEMBL document CHEMBL3988442, “University of Dundee, Small-Polar-MMV Screening Library” (2021)
